Compounds without any hit were thinned out: in the full panel of roughly 83,000, 20% have a hit.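 Each cell line was grown in a 96-well plate and treated with one concentration of compound for 48 hours. Values below 10 were considered active.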 A number with no mark means an inactive call. Active and inactive are the calls of the source.
system: NCI-H460 lung; experiment: NCI-60 one-dose screen, 48 h (100 = growth as untreated, 0 = no growth, -100 = all killed); settings: 10 µM unless noted
Description: Growth inhibition of the NCI-H460 human Non-Small Cell Lung tumor cell line is measured as a screen for anti-cancer activity. Cells are grown in 96 well plates and exposed to the test compound for 48 hours. Compounds are tested at a single concentration, which is 10^-5 M for most compounds. The reported endpoint is percent growth (GI% or GIPRCNT), where numbers from 0 - 100% represent growth inhibition, and numbers from -100% - 0 represent cell death. For example, a value of 40 represents 60% growth inhibition. A value of 0 means no net growth occurred over the course of the experiment. A value of -40 indicates 40% of cells at the beginning of the experiment died by the end of the experiment. A value of -100 means all cells are dead at the end of the experiment.
NCI-60 Human Tumor Cell Lines Screen was performed using the standard one-dose NCI protocol, which is described in more detail at https://dtp.cancer.gov/discovery_development/nci-60/default.htm.
Compounds with GIPRCNT values below 10 were considered active. Activity score was based on GIPRCNT using the following formula: […]
Score is 0 for GIPRCNT values of 100 or above, 50 for GIPRCNT values of 0, and 100 for GIPRCNT values of -100.

| SMILES | growth |
| --- | --- |
| c1ccc(-c2ccc3c(c2)C2(CCNCC2)CN3)cc1 | 95.8% |
| C[C@@H]1CN(c2cnc(C(=O)Nc3cc(F)cc4cccnc34)cn2)C[C@H](C)N1 | 88.9% |
| CN(C)Cc1cc(C(C)(C)C)cc(Br)c1O | 86.5% |
| COc1cc(N2C(=O)[C@H](Cl)C2c2ccc(SC)cc2)cc(OC)c1OC (stereo not given in full) | 5.39% (active) |
| COC(=O)[C@]1(C)CCC[C@]2(C)[C@H]3C[C@@H]4[C@H]5[C@@H]6CC/C(=N\OCC/C(N)=N/O)[C@H]5[C@@]3(CC[C@H]21)CC4(C(C)C)O6 | 67.5% |
| Fc1cccc(CNc2c3ccccc3nc3ccccc23)c1 | 12.7% |
| O=c1cc(-c2ccccc2)nc(SCc2nc3cc(Cl)c(Cl)cc3[nH]2)[nH]1 | 111% |
| CC1(C)CC[C@]23CC[C@]4(C)[C@H](CC[C@@H]5[C@@]6(C)CCNCC(C)(C)[C@@H]6CC[C@]54C)[C@H]2[C@H]1OC3 | 23.7% |
| Brc1ccc(Nc2nc(Nc3cnc4ccccc4c3)c3[nH]cnc3n2)cc1 | 65% |
| Cc1ccccc1N1CCN(C(=S)c2ccccc2)CC1 | 92.4% |
| COCCn1cc(-c2nc(-c3cc4cccnc4n3C)cs2)c2ccccc21 | 19.9% |
| COC(=O)c1c2c(c(C)[n+]([O-])c1C)C(=O)C(NCc1ccccc1)=CC2=O | 11% |
| Cc1ccc(S(=O)(=O)N2CCCN(c3nc(-c4ccccc4)nc4nc(-c5ccccc5)oc34)CC2)cc1 | 103% |
| O=C(C[C@]1(O)C(=O)Nc2ccc(Br)cc21)c1ccco1 | 105% |
| C/C(=N\Nc1ccccc1)c1ccc(NC2=CC(=O)c3ccccc3C2=O)cc1 | 23.5% |
| CC(C)Cc1nc(Nc2ccccc2)[nH]c(=O)c1C#N | 59.8% |
| Oc1c(I)cc(I)cc1CN(Cc1ccccn1)Cc1ccccn1 | 4.01% (active) |
| O=C1/C(=C/c2ccc(Cl)cc2)CN(C(=O)C(Cl)Cl)C/C1=C\c1ccc(Cl)cc1 | -64.9% (active) |
| O=C(Oc1ccc2c(c1)sc1nc(-c3ccccc3)[nH]c(=O)c12)C(F)(F)F | 13% |
| CS(=O)(=O)Nc1cc(-c2ccc3ncnc(Nc4ccc(OCc5ccccn5)c(Cl)c4)c3c2)cnc1Cl | 9.64% (active) |

| SMILES | growth |
| --- | --- |
| Cn1cc(-c2nc3c(F)cc4[nH]ncc4c3c3c2CCCC3)c(C(F)(F)F)n1 | 37.5% |
| C(=C(\C1=NCCN1)n1ccc2ccccc21)/c1ccccc1 | 101% |
| Clc1ccc(Nc2ncc(Cc3cccc(Cl)c3Cl)s2)cc1 | 97.6% |
| CN1CCN(Cc2ccc(NC(=O)c3cncc(C#Cc4cnc(N)cc4C#N)c3)cc2C(F)(F)F)CC1 | 7.15% (active) |
| COc1cc(/C=C/C(=O)c2cc(OC)c(OC)c(OC)c2)ccc1Oc1nc2c(c(=O)n(C)c(=O)n2C)n1C | -5.25% (active) |
| O=c1oc2c(cc1-c1ccccc1)c[n+]([O-])c1ccccc21 | 98% |
| COc1c2c(cc3c1C(=O)N[C@@H]1[C@@H](O)[C@@H](O)[C@H](O)C[C@@H]31)OCCO2 | 109% |
| O=C1CCC(C(=O)N/N=C/c2cc(F)ccc2F)N1 (stereo not given) | 101% |
| COc1cc(Cc2cc(OC)c(O)c(OC)c2)cc(OC)c1O | 99.1% |
| Nc1ccc(Br)cc1C(F)(F)F | 111% |
| c1cc(OCCN2CCCCC2)ccc1CNc1ccc2nc(CCC3CCCCC3)[nH]c2c1 | 33.6% |
| CCOC(=O)C1=C(c2ccccc2)N=C2N(c3ccccc3)N=C(C(C)=O)N2C1c1ccc(F)cc1 (stereo not given) | 100% |
| Cc1nc2sc(C(=O)Nc3cccc4ccccc34)c(N)c2cc1C(=O)c1ccccc1 | 7.31% (active) |
| C#CCOc1ccc2nc(CCl)c(Cl)c(Nc3cccc(C(F)(F)F)c3)c2c1 | 105% |
| Cc1sc2nc(NCCN)[nH]c(=O)c2c1C | 101% |
| CNCCCNc1nc2ccccc2c2c(=O)c3cc(Cl)ccc3sc12 | -70.5% (active) |
| CCCCCCCCCCOC(=O)c1nn(C(C)=O)c2cc(C)c(C)cc12 | 101% |
| O=c1oc2ccccc2cc1-c1nn(-c2ccccc2)cc1-c1nn[nH]n1 | 105% |
| Cc1cccc(N2C(=O)/C(=C/C(Cl)=C/c3ccc([N+](=O)[O-])cc3)SC2=S)c1C | 21% |
| O=C(/C=C/c1ccccc1)c1ccc(-n2cc(CN3CCN(c4cc5c(cc4F)c(=O)c(C(=O)O)cn5C4CC4)CC3)nn2)cc1 | 76.1% |

Reference: PubChem BioAssay (NCI)
